Records with an inconclusive call do not appear. Calls of active or inactive are those of the source. How the source made its calls, unless noted: active means hit-call score of the fitted dose curve at least 0.9, where 1 is the maximum; inactive means score below 0.9.
Experiments:
[1] = target: Aryl hydrocarbon receptor (Homo sapiens) (UniProt P35869); assay: ATG_Ahr_CIS: Attagene CIS-FACTORIAL HepG2 Assay for human Aryl Hydrocarbon Receptor (Ahr) (AID 2282930); settings: HepG2 AhR cis-factorial reporter transcription; actives raise or lower the signal
Sequence of Aryl hydrocarbon receptor (Homo sapiens) (P35869 whole entry, looked up): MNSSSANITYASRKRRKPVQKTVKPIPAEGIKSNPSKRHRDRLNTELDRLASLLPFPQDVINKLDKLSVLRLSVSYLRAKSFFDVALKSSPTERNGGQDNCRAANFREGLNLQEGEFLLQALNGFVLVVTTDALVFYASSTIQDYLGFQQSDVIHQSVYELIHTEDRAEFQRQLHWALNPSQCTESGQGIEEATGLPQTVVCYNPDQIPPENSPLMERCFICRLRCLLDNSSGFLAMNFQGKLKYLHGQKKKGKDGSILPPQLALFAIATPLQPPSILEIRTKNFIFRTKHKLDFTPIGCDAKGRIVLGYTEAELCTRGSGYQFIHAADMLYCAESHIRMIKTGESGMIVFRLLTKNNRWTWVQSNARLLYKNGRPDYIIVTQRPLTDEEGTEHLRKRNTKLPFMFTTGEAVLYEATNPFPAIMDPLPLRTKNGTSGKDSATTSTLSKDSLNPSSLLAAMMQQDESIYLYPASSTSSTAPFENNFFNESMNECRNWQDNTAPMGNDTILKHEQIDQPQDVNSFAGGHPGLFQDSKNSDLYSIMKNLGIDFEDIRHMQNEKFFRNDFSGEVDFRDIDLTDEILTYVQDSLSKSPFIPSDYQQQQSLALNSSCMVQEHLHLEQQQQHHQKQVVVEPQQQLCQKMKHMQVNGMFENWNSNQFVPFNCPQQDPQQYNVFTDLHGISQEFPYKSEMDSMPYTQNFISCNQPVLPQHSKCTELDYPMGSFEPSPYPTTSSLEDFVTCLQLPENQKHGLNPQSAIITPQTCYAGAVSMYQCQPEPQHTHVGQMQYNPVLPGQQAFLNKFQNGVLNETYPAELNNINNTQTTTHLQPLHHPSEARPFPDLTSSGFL
Outline: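 Transient MRTU transfection of HepG2 → 24 h compound exposure → total RNA, oligo(dT) RT → PCR, 6-FAM extension, HpaI cut → CE fluorescence. DMSO = baseline; bidirectional curve fit.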

[2] = ATG_GLI_CIS: Attagene CIS-FACTORIAL HepG2 Assay for human Zinc Finger Protein GLI1 (AID 2282945); settings: HepG2, Attagene cis-factorial reporter mRNA, GLI element; actives raise or lower the signal
Outline: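 Bidirectional curve fits relative to DMSO, using reporter mRNA levels from RT-PCR plus capillary electrophoresis. Cells were HepG2 transiently carrying cis-regulated reporter constructs, harvested 24 h after dosing.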

[3] = ATG_PXRE_CIS: Attagene CIS-FACTORIAL HepG2 Assay for human Pregnane X Receptor Element (PXRE) (AID 2282957); settings: HepG2 Attagene CIS-FACTORIAL PXRE reporter, mRNA; actives raise or lower the signal
Outline: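 Using HepG2 transfected with multiple reporter transcription units, endogenous factor-driven transcription was scored as reporter mRNA after 24 h exposure.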

[4] = ATG_PPRE_CIS: Attagene CIS-FACTORIAL HepG2 Assay for human Peroxisome Proliferator-activated Response Element (PPRE) (AID 2282958); settings: HepG2 PPRE cis-element reporter, Attagene transcription factor profiling; actives raise or lower the signal
Outline: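 Measured endpoint: PPRE-controlled reporter mRNA, detected by RT-PCR and capillary electrophoresis fluorescence, from transiently transfected HepG2 cells 24 h after dosing. Curves fitted in both directions using DMSO baseline.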

[5] = ATG_SREBP_CIS: Attagene CIS-FACTORIAL HepG2 Assay for human Sterol Regulatory Element Binding (SREBP) (AID 2282962); settings: HepG2 Attagene cis-factorial SREBP reporter, mRNA; actives raise or lower the signal
Outline: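 In this cis-format assay, HepG2 liver cells express reporters controlled by promoter elements responsive to native transcription factors. Exposure lasts 24 h; reporter mRNA fluorescence from capillary electrophoresis gives the signal, fitted bidirectionally against DMSO.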

[6] = ATG_TCF_b_cat_CIS: Attagene CIS-FACTORIAL HepG2 Assay for human T-Cell-Factor with beta-catenin (TCF/b-cat) (AID 2282965); settings: HepG2 TCF/beta-catenin cis-reporter transcription, actives raise or lower the signal
Outline: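 Endogenous transcription factor activity is captured through cis-promoter reporter constructs transiently introduced into human HepG2 liver cells. Induced reporter mRNA is measured after 24 h and fitted bidirectionally relative to DMSO.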

[7] = target: X-box-binding protein 1 (Homo sapiens) (UniProt P17861); assay: ATG_Xbp1_CIS: Attagene CIS-FACTORIAL HepG2 Assay for human X-box Binding Protein 1 (XBP1) (AID 2282972); settings: HepG2 XBP1 cis-element reporter, Attagene multiplex; actives raise or lower the signal
Sequence of X-box-binding protein 1 (Homo sapiens) (P17861 whole entry, looked up): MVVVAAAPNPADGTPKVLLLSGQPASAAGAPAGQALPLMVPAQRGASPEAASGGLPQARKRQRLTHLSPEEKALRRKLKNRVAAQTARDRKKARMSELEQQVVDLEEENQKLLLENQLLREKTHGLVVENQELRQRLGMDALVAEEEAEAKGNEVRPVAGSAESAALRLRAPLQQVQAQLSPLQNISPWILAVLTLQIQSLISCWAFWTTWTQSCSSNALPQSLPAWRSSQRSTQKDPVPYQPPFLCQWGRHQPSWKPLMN
Outline: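 Changes in reporter transcript abundance, read by RT-PCR and capillary electrophoresis, reflect endogenous transcription factor activity. Transfected HepG2 cells received compound for 24 hours; DMSO defined baseline for bidirectional analysis.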

[8] = ATG_M_19_TRANS: Attagene TRANS-FACTORIAL HepG2 Assay for M19 Transcription Factor (Internal Marker) (AID 2282974; active means hit-call score of the fitted dose curve at least 0.9, where 1 is the maximum); settings: HepG2 Attagene TRANS-FACTORIAL M19 internal marker reporter
Outline: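 Using RT-PCR and capillary electrophoresis, reporter mRNA from transiently transfected human HepG2 cells was quantified following 24 h exposure; activity was fitted in the positive direction against DMSO.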

[9] = ATG_GAL4_TRANS: Attagene TRANS-FACTORIAL HepG2 Assay for GAL4 (Internal Marker) (AID 2282976; active means hit-call score of the fitted dose curve at least 0.9, where 1 is the maximum); settings: HepG2 Attagene TRANS GAL4 internal marker reporter
Outline: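 First, HepG2 cells were transfected with reporter units under GAL4-UAS control. Next, they were treated with chemical for 24 h. Finally, RNA was reverse-transcribed, PCR-amplified, FAM-labelled and resolved by capillary electrophoresis, with induction scored against DMSO.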

[10] = target: Nuclear receptor subfamily 1 group I member 2 (Homo sapiens) (UniProt O75469); assay: ATG_PXR_TRANS: Attagene TRANS-FACTORIAL HepG2 Assay for human Pregnane X Receptor (PXR) (AID 2283008; active means hit-call score of the fitted dose curve at least 0.9, where 1 is the maximum)
Sequence of Nuclear receptor subfamily 1 group I member 2 (Homo sapiens) (O75469 whole entry, looked up, the tested form may be a part): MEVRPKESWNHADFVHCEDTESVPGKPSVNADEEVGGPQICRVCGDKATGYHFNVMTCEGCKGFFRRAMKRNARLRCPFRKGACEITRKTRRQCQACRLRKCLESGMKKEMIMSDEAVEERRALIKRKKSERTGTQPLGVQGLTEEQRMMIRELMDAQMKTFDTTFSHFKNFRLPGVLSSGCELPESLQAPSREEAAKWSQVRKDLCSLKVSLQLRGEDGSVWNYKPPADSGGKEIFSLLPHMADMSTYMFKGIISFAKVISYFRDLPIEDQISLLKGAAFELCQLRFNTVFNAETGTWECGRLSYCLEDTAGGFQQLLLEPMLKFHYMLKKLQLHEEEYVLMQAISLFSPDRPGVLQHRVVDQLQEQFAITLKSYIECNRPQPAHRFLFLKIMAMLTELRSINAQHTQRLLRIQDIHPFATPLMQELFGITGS
Outline: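 Multiplexed TRANS reporter panel in HepG2; this component tracks PXR-Gal4-driven reporter mRNA after 24 h dosing, measured by RT-PCR with capillary electrophoresis fluorescence, fitted against DMSO.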

[11] = target: Retinoic acid receptor RXR-alpha (Homo sapiens) (UniProt P19793); assay: ATG_RXRa_TRANS: Attagene TRANS-FACTORIAL HepG2 Assay for human Retinoid X Receptor alpha (RXRa) (AID 2283012; active means hit-call score of the fitted dose curve at least 0.9, where 1 is the maximum)
Sequence of Retinoic acid receptor RXR-alpha (Homo sapiens) (P19793 whole entry, looked up, the tested form may be a part): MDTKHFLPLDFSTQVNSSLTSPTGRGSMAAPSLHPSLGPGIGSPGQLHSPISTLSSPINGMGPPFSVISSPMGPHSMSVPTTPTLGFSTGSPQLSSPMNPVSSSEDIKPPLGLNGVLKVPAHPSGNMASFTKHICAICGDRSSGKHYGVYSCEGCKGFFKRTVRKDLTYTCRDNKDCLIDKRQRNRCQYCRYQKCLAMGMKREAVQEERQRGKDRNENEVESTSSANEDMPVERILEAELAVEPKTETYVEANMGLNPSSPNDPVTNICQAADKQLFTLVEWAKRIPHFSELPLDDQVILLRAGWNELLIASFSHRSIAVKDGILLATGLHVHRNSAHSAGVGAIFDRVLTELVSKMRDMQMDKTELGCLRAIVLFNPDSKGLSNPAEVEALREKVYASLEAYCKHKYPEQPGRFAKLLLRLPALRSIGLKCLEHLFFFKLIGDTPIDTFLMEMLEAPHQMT
Outline: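 Read-out: fluorescent reporter-transcript fragments quantified by capillary electrophoresis after RT-PCR. Transiently transfected HepG2 cells carrying GAL4-UAS reporters and NR-GAL4 chimeras were exposed to chemical for 24 h; activity scored as increase over DMSO.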

[12] = TOX21_p53_BLA_p5_viability: Viability Assessment in the Tox21 HCT-116 p53 Agonism Beta-lactamase Assay, Phase 5 (AID 2283600; active means hit-call score of the fitted dose curve at least 0.9, where 1 is the maximum)
Outline: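 Workflow: seed 4000 cells per well, wait 5 h, add compounds (DMSO, 217-fold dilution), incubate 16 h, load CCF4-AM 2 h, add CellTiter-Glo, read luminescence after 30 min.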

[13] = ATG_GRE_CIS: Attagene CIS-FACTORIAL HepG2 Assay for human Glucocorticoid Response Elements (GRE) (AID 2282947); settings: HepG2 GRE cis-reporter, Attagene multiplex mRNA; actives raise or lower the signal
Outline: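 Multiplexed cis-reporter mRNA induction, HepG2, 24 h post-dose. RT-PCR, FAM-labelled, HpaI-digested amplicons by CE. Bidirectional fit vs DMSO.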

[14] = target: Myc proto-oncogene protein (Homo sapiens) (UniProt P01106); assay: ATG_Myc_CIS: Attagene CIS-FACTORIAL HepG2 Assay for human Myelocytomatosis (Myc) Proto-Oncogene Transcription Factor (AID 2282990); settings: HepG2, Attagene cis-reporter transcription factor activity; actives raise or lower the signal
Sequence of Myc proto-oncogene protein (Homo sapiens) (P01106 whole entry, looked up): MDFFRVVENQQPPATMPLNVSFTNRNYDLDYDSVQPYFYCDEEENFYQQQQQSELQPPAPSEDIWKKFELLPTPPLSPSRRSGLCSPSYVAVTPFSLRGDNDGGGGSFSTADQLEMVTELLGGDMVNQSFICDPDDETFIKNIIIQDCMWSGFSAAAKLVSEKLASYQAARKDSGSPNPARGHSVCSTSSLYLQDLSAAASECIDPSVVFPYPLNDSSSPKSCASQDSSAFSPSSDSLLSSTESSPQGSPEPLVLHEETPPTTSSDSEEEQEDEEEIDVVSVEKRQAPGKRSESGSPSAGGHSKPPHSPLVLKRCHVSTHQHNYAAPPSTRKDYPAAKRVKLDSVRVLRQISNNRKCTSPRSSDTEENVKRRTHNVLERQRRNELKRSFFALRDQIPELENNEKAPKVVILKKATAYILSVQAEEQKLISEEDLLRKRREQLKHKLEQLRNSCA
Outline: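 HepG2, transient MRTU transfection (cis promoters, endogenous TFs); 24 h dosing; TriZol RNA → oligo(dT) RT → PCR → 6-FAM primer extension → HpaI cut → CE. Bidirectional fit vs DMSO.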

[15] = target: human Peroxisome Proliferator-activated Receptor alpha (PPARa), PPARA (gene 5465) (UniProt Q07869); assay: ATG_PPARa_TRANS: Attagene TRANS-FACTORIAL HepG2 Assay for human Peroxisome Proliferator-activated Receptor alpha (PPARa) (AID 2283001; active means hit-call score of the fitted dose curve at least 0.9, where 1 is the maximum)
Sequence of human Peroxisome Proliferator-activated Receptor alpha (PPARa), PPARA (gene 5465) (Q07869 whole entry, looked up, the tested form may be a part): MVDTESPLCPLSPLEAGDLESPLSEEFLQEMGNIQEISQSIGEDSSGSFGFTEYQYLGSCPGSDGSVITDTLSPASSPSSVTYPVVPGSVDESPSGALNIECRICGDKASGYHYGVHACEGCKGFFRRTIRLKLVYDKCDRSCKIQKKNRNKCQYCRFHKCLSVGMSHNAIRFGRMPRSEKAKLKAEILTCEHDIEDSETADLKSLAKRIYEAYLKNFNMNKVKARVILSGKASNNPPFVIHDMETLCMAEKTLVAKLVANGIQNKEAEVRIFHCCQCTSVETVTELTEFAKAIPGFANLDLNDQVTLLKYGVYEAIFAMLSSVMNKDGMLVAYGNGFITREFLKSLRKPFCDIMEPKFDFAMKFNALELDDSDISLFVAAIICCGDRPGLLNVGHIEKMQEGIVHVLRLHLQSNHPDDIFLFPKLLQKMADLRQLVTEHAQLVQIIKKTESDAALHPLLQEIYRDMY
Outline: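 Transfected HepG2 cells treated with test chemical for 24 h. RNA isolated, reverse-transcribed with oligo(dT), PCR-amplified, FAM-labelled and HpaI-digested. Fragments sized by capillary electrophoresis; gain-of-signal fit relative to DMSO.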

[16] = target: human Retinoid X Receptor beta (RXRb), RXRB (gene 6257) (UniProt P28702); assay: ATG_RXRb_TRANS: Attagene TRANS-FACTORIAL HepG2 Assay for human Retinoid X Receptor beta (RXRb) (AID 2283013; active means hit-call score of the fitted dose curve at least 0.9, where 1 is the maximum)
Sequence of human Retinoid X Receptor beta (RXRb), RXRB (gene 6257) (P28702 whole entry, looked up, the tested form may be a part): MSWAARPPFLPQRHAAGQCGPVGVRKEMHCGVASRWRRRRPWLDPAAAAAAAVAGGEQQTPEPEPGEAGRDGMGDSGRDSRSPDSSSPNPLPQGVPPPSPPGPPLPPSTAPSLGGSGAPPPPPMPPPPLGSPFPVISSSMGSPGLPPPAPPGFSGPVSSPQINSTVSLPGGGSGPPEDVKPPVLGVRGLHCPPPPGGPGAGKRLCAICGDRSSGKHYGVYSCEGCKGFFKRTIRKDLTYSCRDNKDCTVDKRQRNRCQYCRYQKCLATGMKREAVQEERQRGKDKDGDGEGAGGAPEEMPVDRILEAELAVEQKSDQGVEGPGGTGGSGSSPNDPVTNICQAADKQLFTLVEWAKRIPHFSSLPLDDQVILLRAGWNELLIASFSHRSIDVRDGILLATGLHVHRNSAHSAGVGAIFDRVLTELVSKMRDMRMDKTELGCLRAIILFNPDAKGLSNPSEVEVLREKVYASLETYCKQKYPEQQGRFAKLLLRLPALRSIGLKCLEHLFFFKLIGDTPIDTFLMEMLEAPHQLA
Outline: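 Read-out: reporter mRNA induction via RT-PCR plus capillary electrophoresis fluorescence, analysed as signal increase relative to DMSO. Cells were human HepG2, transiently transfected with GAL4-UAS reporter constructs and chimeric receptor-Gal4 fusions, dosed for 24 h.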

[17] = ATG_PBREM_CIS: Attagene CIS-FACTORIAL HepG2 Assay for human Phenobarbital-responsive Enhancer Module (PBREM) (AID 2282955); settings: HepG2 PBREM cis-reporter, Attagene multiplexed transcription; actives raise or lower the signal
Outline: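 Transfected liver-derived HepG2 cells exposed 24 h; PBREM reporter transcript quantified via RT-PCR and capillary electrophoresis, with activity in either direction referenced to DMSO.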

[18] = target: Nuclear receptor subfamily 4 group A member 2 (Homo sapiens) (UniProt P43354); assay: ATG_NURR1_TRANS: Attagene TRANS-FACTORIAL HepG2 Assay for human Nuclear Receptor Related Protein 1 (NURR1) (AID 2282985; active means hit-call score of the fitted dose curve at least 0.9, where 1 is the maximum); settings: HepG2 Attagene TRANS reporter, mRNA readout
Sequence of Nuclear receptor subfamily 4 group A member 2 (Homo sapiens) (P43354 whole entry, looked up, the tested form may be a part): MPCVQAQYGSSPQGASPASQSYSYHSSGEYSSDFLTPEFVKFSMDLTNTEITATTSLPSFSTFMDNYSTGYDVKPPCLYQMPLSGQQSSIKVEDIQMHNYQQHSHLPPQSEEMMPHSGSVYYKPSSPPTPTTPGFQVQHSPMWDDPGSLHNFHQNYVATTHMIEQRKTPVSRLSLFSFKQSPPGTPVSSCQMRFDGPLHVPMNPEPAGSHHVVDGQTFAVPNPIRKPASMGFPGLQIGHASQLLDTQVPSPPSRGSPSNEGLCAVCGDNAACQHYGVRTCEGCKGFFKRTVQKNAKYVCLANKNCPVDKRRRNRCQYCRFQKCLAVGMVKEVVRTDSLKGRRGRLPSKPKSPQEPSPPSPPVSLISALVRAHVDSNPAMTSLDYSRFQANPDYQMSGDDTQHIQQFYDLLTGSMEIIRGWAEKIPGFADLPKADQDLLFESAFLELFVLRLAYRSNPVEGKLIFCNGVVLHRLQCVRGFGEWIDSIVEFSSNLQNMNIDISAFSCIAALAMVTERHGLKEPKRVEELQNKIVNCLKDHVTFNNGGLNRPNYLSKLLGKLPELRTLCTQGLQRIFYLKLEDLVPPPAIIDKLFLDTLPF
Outline: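 Measures transcriptional activation by an exogenous NR-Gal4 chimera in transfected HepG2 liver cells. After 24 h, reporter RNA is reverse-transcribed, amplified and resolved by capillary electrophoresis; DMSO defines baseline.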

[19] = ATG_M_06_TRANS: Attagene TRANS-FACTORIAL HepG2 Assay for M06 Transcription Factor (Internal Marker) (AID 2282983; active means hit-call score of the fitted dose curve at least 0.9, where 1 is the maximum;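 further: reporter transcript level by RT-PCR then capillary electrophoresis fluorescence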); settings: HepG2 Attagene TRANS M06 internal marker reporter
Outline: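 Background control endpoint: reporter mRNA from transiently transfected HepG2 after 24 h dosing, detected by RT-PCR with capillary electrophoresis fluorescence. Analysed for gain versus DMSO.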

[20] = ATG_DR4_LXR_CIS: Attagene CIS-FACTORIAL HepG2 Assay for human Liver X Receptor (LXR), DR4 submotif (AID 2282929); settings: HepG2 Attagene DR4 cis-reporter, mRNA transcription; actives raise or lower the signal
Outline: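 DR4 cis-reporter in HepG2, 24 h exposure. Detection: RT-PCR, 6-FAM labelling, CE fragment analysis. Endpoint fitted bidirectionally, DMSO = baseline.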

Measured: AC50

CC1OC(C)OC(C)O1 (stereo unspecified)
not listed: [13] | [14] | [15] | [16] | [17] | [18] | [19] | [20]
inactive: all other assays above

CC(C)C(=O)Cl
inactive: [13] | [3] | [4] | [5] | [6] | [7] | [8] | [14] | [15] | [11] | [16]

O=P(O)(Oc1ccccc1)Oc1ccccc1
inactive: [2] | [13] | [17] | [7] | [9] | [18] | [14] | [15] | [10] | [11] | [16]

C=CCc1ccc(OC(=O)Cc2ccccc2)c(OC)c1
active: [10] 11.8 µM
not listed: [3] | [5] | [9] | [14] | [15] | [20]
inactive: all other assays above

CCc1cccc(C)c1N(C(=O)CCl)[C@@H](C)COC
active: [3] 0.474 µM | [10] 0.18 µM
inactive: [20] | [2] | [17] | [5] | [8] | [19] | [18] | [14] | [16] | [12]

CCCCOC(=O)CCC(=O)OCCCC
not listed: [8] | [10] | [11] | [12] | [13] | [14] | [20]
inactive: all other assays above

Cc1cc(C)c(C2=C(OC(=O)CC(C)(C)C)C3(CCCC3)OC2=O)c(C)c1
active: [2] 163 µM | [3] 7.83 µM | [7] 104 µM | [14] 189 µM
inactive: [13] | [17] | [4] | [6] | [8] | [9] | [19] | [18] | [10]

Cl/C=C\CCl
not listed: [1] | [7] | [11] | [12] | [18] | [20]
inactive: all other assays above

CCCC=NO
not listed: [4] | [18] | [19]
inactive: all other assays above

CCOP(=O)(OCC)OCC
not listed: [9] | [18] | [19]
inactive: all other assays above

O=S(=O)(O)O
inactive: [20] | [3] | [5] | [19] | [18] | [15] | [10] | [11] | [16]

CN(C)CCC#N
not listed: [1] | [2] | [17] | [18] | [20]
inactive: all other assays above

C=C(Cl)CCl
not listed: [1] | [3] | [17] | [18]
inactive: all other assays above

C[C@]12CCC(=O)C(O)=C1CC[C@@H]1[C@@H]2CC[C@]2(C)C(=O)CC[C@@H]12
active: [5] 27.6 µM
inactive: [20] | [13] | [17] | [6] | [8] | [9] | [14] | [10] | [11] | [12]

ClCC(Cl)Cl
active: [10] 26.6 µM
not listed: [2] | [8] | [11] | [18] | [20]
inactive: all other assays above

COC(=O)c1ccccc1S(=O)(=O)NC(=O)Nc1nc(C)cc(C)n1
not listed: [3] | [4] | [9] | [11] | [12] | [20]
inactive: all other assays above

Nc1ccccc1C(=O)OCCc1ccccc1
active: [1] 10 µM | [17] 21.3 µM | [10] 19.2 µM | [16] 33.4 µM
not listed: [3] | [4] | [8] | [9] | [20]
inactive: all other assays above

Cc1ccc(N(SC(F)(Cl)Cl)S(=O)(=O)N(C)C)cc1
active: [20] 15.2 µM | [4] 11.1 µM | [6] 16.6 µM | [14] 20.3 µM
inactive: [17] | [3] | [5] | [19] | [18] | [10] | [16] | [12]

CCOP(O)OCC
active: [3] 30.1 µM
not listed: [8] | [9] | [10] | [12] | [14] | [15] | [16] | [20]
inactive: all other assays above

CCC(C)(C)O
not listed: [6] | [8] | [11] | [12] | [15] | [16] | [20]
inactive: all other assays above
